# DT40 TDP1 CPT: growth inhibition of DT40 Tdp1-/-;hTDP1 cells with camptothecin (screen for TDP1 inhibitors) | 420,000 compounds, 12% hits | AID 686979 | Potency, µM (series often up to 46.2 µM), without a hit: at the highest dose activity change, negative = growth inhibition, hits mostly inhibitors | chicken DT40 Tdp1-/-;hTDP1 cells + 20 nM CPT, ATP luminescence, 48 h; note: potency is the fitted concentration of half-maximal effect; nearly all actives have a fitted effect of over 55% in size
#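 Chicken DT40 Tdp1-/- cells stably complemented with human TDP1 were seeded at 400 cells/well in medium containing 20 nM camptothecin, exposed to pin-transferred compounds, and grown at 37 °C for at least 48 hr. Viability was read as ATP luminescence.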
# VP16 counter: inhibits Gal4-VP16 luciferase reporter, ROR gamma counter-screen; Drosophila S2 Gal4-VP16 UAS-luciferase, luminescence, 20 h; Potency, µM (doses to about 53.6 µM), without a hit: at the top dose activity, negative = inhibition, actives largely listed as inhibitors; 310,000 compounds, 3.5% hits;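 note: Gal4-VP16 expression switched on by copper sulfate through the metallothionein promoter; potency is the fitted concentration of half-maximal effect; nearly all actives have a fitted effect of over 50% in size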
# IL-1B inflam inh: inflammasome signaling inhibition, IL-1 beta readout; THP-1 LPS/ATP IL-1B secretion, AlphaLISA, 16 h; hits give low values; activity change, % at 57.5 µM; 360,000 compounds, 4.7% hits; AID 743279; in the data active = activity change below about -50%; inconclusive = mostly about -30% to -49%
#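 Secreted IL-1B measured by AlphaLISA bead assay after 16 h compound exposure of THP-1 cells; compounds (final up to 57.5 uM) added 1 h before LPS (250 ng/mL) and ATP (1.25 mM) stimulation; lower signal means less secretion.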
# ELG1 DNA repair: ELG1-dependent DNA repair inhibition; 330,000 compounds, 2.3% hits; HEK293T ELG1-luciferase reporter, luminescence, 16 h; DNA damage induced by 5-fluorouridine; Potency, µM (titrated, usually from 46.1 µM), without a hit: at the top dose activity change, negative = inhibition, actives largely listed as inhibitors; note: potency is the fitted concentration of half-maximal effect; nearly all actives have a fitted effect of over 55% in size
#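 Cells (2,000 per well) received 5-fluorouridine plus test compound or DMSO and were incubated 16 hr at 37 °C, 5% CO2. Luciferase activity was read by luminescence 30 min after ONE-Glo addition; signal suppression marked inhibition of damage-induced ELG1 function.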
# TDP1 cell noCPT: qHTS for Inhibitors of human tyrosyl-DNA phosphodiesterase 1 (TDP1): qHTS in cells in absence of CPT; DT40 Tdp1-/- hTDP1 cells, no CPT, ATP luminescence, 48 h; Potency, µM (top dose mostly 46.2 µM), inactives show top-dose activity change, negative = growth inhibition, hits mostly inhibitors; 420,000 compounds, 15% hits; note: potency is the fitted concentration of half-maximal effect; nearly all actives have a fitted effect of over 55% in size
#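 Luminescent ATP content (CellTiter-Glo) served as the growth readout. Knockout chicken DT40 cells expressing human TDP1 were exposed to compounds without camptothecin for a minimum 48 hr at 37 °C.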
# RORgamma inh: blocks mouse ROR gamma transcriptional activity. 310,000 compounds, 5.4% hits. P51450. Drosophila S2 Gal4-RORgamma UAS-luciferase reporter, 20 h. Potency, µM (doses to about 53.6 µM), for the others: at the top dose activity change, negative = inhibition, usual class: inhibitors; note: potency is the fitted concentration of half-maximal effect; nearly all actives have a fitted effect of over 60% in size
# Target sequence (P51450 whole entry, looked up, the tested form may be a part): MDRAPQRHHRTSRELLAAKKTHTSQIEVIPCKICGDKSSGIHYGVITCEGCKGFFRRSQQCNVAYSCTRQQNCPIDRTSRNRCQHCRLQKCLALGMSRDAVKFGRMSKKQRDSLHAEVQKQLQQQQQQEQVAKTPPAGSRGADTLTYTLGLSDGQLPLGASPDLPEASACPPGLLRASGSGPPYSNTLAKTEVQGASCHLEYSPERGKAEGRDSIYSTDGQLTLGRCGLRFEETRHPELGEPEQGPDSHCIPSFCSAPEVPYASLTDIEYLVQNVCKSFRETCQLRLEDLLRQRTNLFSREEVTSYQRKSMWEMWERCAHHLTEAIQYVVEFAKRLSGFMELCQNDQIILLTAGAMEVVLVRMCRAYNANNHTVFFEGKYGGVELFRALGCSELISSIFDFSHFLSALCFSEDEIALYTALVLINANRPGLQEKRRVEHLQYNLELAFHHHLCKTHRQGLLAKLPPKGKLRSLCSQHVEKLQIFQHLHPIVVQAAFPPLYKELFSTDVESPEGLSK
#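 Drosophila Schneider cells stably carrying a metallothionein-driven Gal4 DBD–ROR gamma fusion and a UAS-Photinus luciferase reporter were exposed to compound for 1 hr, then induced with copper sulfate (700 uM final) for 20 hr at ambient temperature before luminescence reading.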
# * hit, by the source's call; ? = inconclusive; . = no result shown; [ ] = remark or other dose. Rows were chosen to be rich in hits. Some 21% of all compounds tested hit in one or more screens of this group. Unless noted, calls come from the whole dose curve; as a rule, active = well fitted curve in the direction sought with a large enough effect; inconclusive = small, poorly fitted or top-dose-only effect, or another doubt; inactive = no such curve, though single readings can be large; an effect the other way counts as inactive or inconclusive. % is set by controls: 0 for no effect and ±100 for the full control effect.
SMILES,DT40 TDP1 CPT,VP16 counter,IL-1B inflam inh,ELG1 DNA repair,TDP1 cell noCPT,RORgamma inh
CCOc1cc2nc(-c3ccc(OC)c(OC)c3)nc(N3CC(C)OC(C)C3)c2cc1OC (stereo not given),.,-2.4%,.,?,.,3.3%
CCn1c(=N)n(CCO)c2ccccc21,9.8%,7.6%,43.3,3.2%,-19.0%,-25.5%
CCCc1cc(-c2n[nH]c(C(=O)OCC)c2-c2cscn2)c(O)cc1O,?,?,-11.9,?,14.6µM*,?
O=C(CSc1ccc(Cl)cc1)Nc1ccc(N2CCN(c3ccccc3)CC2)c(F)c1,?,-8.6%,14.8,0.4%,?,-3.1%
COc1cccc(C(C(=O)NCc2ccccc2)N2CCN(c3ccccc3F)CC2)c1OC (stereo not given),20.6µM*,.,-26.2,.,16.4µM*,.
CCn1c(=O)c2ccccc2n2c(SCC(=O)N3CCc4ccccc4C3)nnc12,?,-6.8%,-15.1,-24.6%,-6.2%,3.1%
O=C(NCCc1c[nH]c2ccc(Cl)cc12)c1cccnc1,?,-2.0%,-1.4,?,20.6µM*,-14.4%
Cc1c(Cl)cccc1NC(=O)CCS(=O)(=O)c1ccc2c(c1)CC(C)N2C(=O)C1CC1 (stereo not given),5.17µM*,.,.,.,4.11µM*,.
Cc1ccc2c(c1)N(CC(=O)OC(CC(C)C)C(=O)NC1CCCC1)C(=O)CO2 (stereo not given),?,-11.0%,4.0,20.6µM*,?,-36.8%
CCN1CCCC1CN(Cc1cc2ccc(C)cc2[nH]c1=O)C(=S)Nc1ccccc1OC (stereo not given),?,-4.9%,-12.1,?,20.6µM*,-4.0%
O=C(NCCc1ccc(F)cc1)C1CCC(=O)N(CC2CCCCC2)C1 (stereo not given),-26.6%,.,24.1,.,-29.2%,.
COC(=O)N1C(=O)[C@@](c2ccc(OC)cc2)(C(C)C)N1C(=O)OC,?,-3.1%,-101.4*,?,?,-39.6%
CCNC(=O)C1(C)CCN(C(=O)c2ccc(N(C)C)cc2)C1 (stereo not given),3.4%,.,7.0,.,4.2%,.
O=C(Nc1ccccc1)c1nc[nH]c1C(=O)NCCCCCCNC(=O)c1[nH]cnc1C(=O)Nc1ccccc1,7.31µM*,.,-6.9,?,8.2µM*,.
COCCCNC(=O)Cn1c(=O)n(-c2cccc(C)c2)c(=O)c2c3c(sc21)CN(C(C)=O)CC3,9.5%,.,.,.,8.7%,.
CN(Cc1cnn(-c2ccccc2)c1)C(=O)c1ccc(S(=O)(=O)NCc2ccco2)cc1,-25.7%,.,-4.8,.,?,.
COc1ccc(-c2nc3cnc(N4CCOCC4)nc3n(C3CC3)c2=O)cc1,12.0%,6.2%,.,.,14.3%,-17.3%
COc1cc(-c2n[nH]c(=S)n2-c2ccccc2C(F)(F)F)cc(OC)c1OC,-15.3%,-7.8%,5.9,?,-28.3%,?
O=C(Nc1ccc(F)cc1F)c1ccc(S(=O)(=O)NCc2ccco2)cc1,?,.,2.7,-14.7%,-14.6%,.
COc1ccc(OCc2cc(C(=O)N(Cc3nccn3C)C(C)C)no2)c2ccccc12,20.6µM*,22.8%,-1.6,?,11.6µM*,-19.4%
CCOc1ccc(Cn2c(CNS(=O)(=O)c3ccc([N+](=O)[O-])cc3)nc3cccnc32)cc1,-14.7%,.,.,.,-19.4%,.
CCCCc1nc2ccccc2c(=O)n1NC(=O)c1c(O)c2c(n(CC(C)C)c1=O)CCCC2,14.6µM*,16.8%,38.9,?,9.2µM*,-9.0%
CCOC(=O)c1oc2c(CN3CCN(C)CC3)c(O)c(CC)cc2c(=O)c1-c1nc2ccccc2s1,0.3%,.,34.1,.,3.4%,.
Cc1nonc1C1CCCN1Cc1cn[nH]c1-c1ccc(-c2ccccc2)cc1 (stereo not given),?,-6.1%,-13.8,5.8%,?,-34.6%
CCCC(=O)Nc1ccc(C(=O)COC(=O)C2CC2)cc1,0.0%,.,-9.1,?,-18.7%,.
SMILES,DT40 TDP1 CPT,VP16 counter,IL-1B inflam inh,ELG1 DNA repair,TDP1 cell noCPT,RORgamma inh
COc1ccc(C(=O)NCCc2c[nH]c3ccccc23)cc1,?,19.3%,-11.4,?,-18.1%,1.6%
COc1ccc(Nc2nnc(SC(C(=O)Nc3ccc(OC)c(Cl)c3)c3ccccc3)s2)cc1 (stereo not given),23.1µM*,28.9%,-9.7,?,13µM*,43.9%
CC(C)(C)c1cc(NC(=O)CSc2nnc(NCc3ccccc3)s2)n(-c2ccccc2)n1,?,?,1.1,23.1µM*,?,?
COc1ccc(Br)cc1CNC(=O)c1nn(-c2ccc(C)cc2)c(=O)c2c1c1ccccc1n2C,-14.6%,.,.,.,-19.0%,.
COc1cccc(C(C)(O)c2nc(-c3cc4ccccc4o3)cs2)c1 (stereo not given),16.4µM*,.,62.4,.,23.1µM*,.
CCCCCOc1ccc(NC(=O)C(=O)NCC2CCCN2CC)cc1 (stereo not given),16.4µM*,-3.7%,-7.2,21.3%,?,-10.6%
CN(C(=O)CCc1nnc(-c2ccc(-c3ccccc3)cc2)o1)C1CCOCC1,?,-13.3%,5.1,?,13µM*,-27.6%
Cc1ccc(NC(=O)c2nc[nH]c2C(=O)NCCN(CCNC(=O)c2[nH]cnc2C(=O)Nc2ccc(C)cc2)CCNC(=O)c2[nH]cnc2C(=O)Nc2ccc(C)cc2)cc1,?,.,?,-12.6%,16.4µM*,.
CC1=CC(C)(C)Nc2ccc(Cc3ccc4c(c3)C(C)=CC(C)(C)N4)cc21,20.6µM*,-23.1%,-5.5,?,20.6µM*,14.5%
COc1ccccc1C1CC(=O)NC(C)=C1C(=O)OC1CCCCCC1 (stereo not given),20.6µM*,.,.,.,13µM*,.
CC(C)(C)c1ccc(C(=O)CCCSC2=C(C#N)C(c3ccco3)C3=C(CCCC3=O)N2)cc1 (stereo not given),16.4µM*,-16.1%,-11.1,?,9.2µM*,2.8%
CCCCN(CCCC)C1=Nc2ccccc2N/C1=C(/C#N)C(=O)OCC,20.6µM*,-27.7%,-6.9,?,20.6µM*,-26.5%
CN(C)/C=C\C(=C/C(=O)C(F)(F)F)Nc1ccccc1Oc1ccccc1,?,-6.0%,-98.4*,?,18.4µM*,-1.3%
Cc1ccc(C2=NN(C(=O)CSc3nnnn3C)C(c3ccco3)C2)cc1 (stereo not given),13µM*,.,?,-11.4%,?,.
Cc1cccc(Nc2nc(N)c([N+](=O)[O-])c(NCc3ccco3)n2)c1,-9.1%,-0.2%,?,-20.4%,?,?
COc1ccccc1-c1cc(C(=O)NCc2cccs2)no1,-17.9%,19.0%,28.6,?,-24.9%,32.0%
COc1ccc(-c2nc3cnc(N(C)C)nc3n(C3CC3)c2=O)cc1,-0.4%,-1.5%,.,.,-16.5%,-5.1%
O=C(CSc1nnc(-c2ccccn2)n1Cc1ccccc1)Nc1ccc2c(c1)OCO2,-26.4%,-6.7%,-2.3,20.6µM*,-12.0%,-23.3%

# From PubChem BioAssay
